GDH-TPI counter-1 = GDH-TPI coupled enzyme inhibition counter-screen; GDH-TPI coupled enzyme counterscreen, NADH absorbance; inhibition, % at 4.8 µM; 360,000 compounds, 1.2% hits; AID 588335; in the data active means inhibition above about 30%;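 further: 0% = DMSO wells and 100% = wells lacking the enzyme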
FadD28 FP inh = M. tuberculosis FadD28 bisubstrate binding inhibition. FadD28 bisubstrate probe binding, fluorescence polarization. inhibition, % at 12.5 µM. 360,000 compounds, 0.22% hits. AID 588549; in the data active means inhibition above about 8.5%, passing the limit was not always enough
BioA inh = inhibitors of Mycobacterium tuberculosis BioA enzyme; purified M. tuberculosis BioA enzyme, plate reader; inhibition, % at 9.99 µM; 360,000 compounds, 0.096% hits; AID 602481; in the data active means inhibition above about 40%
Mtb FBA inh = inhibitors of M. tuberculosis fructose-bisphosphate aldolase; purified M. tuberculosis FBA, fluorescence read-out; P9WQA3; 360,000 compounds, 2.3% hits; inhibition, % at 1 µM;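 further: 0% = vehicle and 100% = reference inhibitor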
Target sequence (P9WQA3 whole entry, looked up): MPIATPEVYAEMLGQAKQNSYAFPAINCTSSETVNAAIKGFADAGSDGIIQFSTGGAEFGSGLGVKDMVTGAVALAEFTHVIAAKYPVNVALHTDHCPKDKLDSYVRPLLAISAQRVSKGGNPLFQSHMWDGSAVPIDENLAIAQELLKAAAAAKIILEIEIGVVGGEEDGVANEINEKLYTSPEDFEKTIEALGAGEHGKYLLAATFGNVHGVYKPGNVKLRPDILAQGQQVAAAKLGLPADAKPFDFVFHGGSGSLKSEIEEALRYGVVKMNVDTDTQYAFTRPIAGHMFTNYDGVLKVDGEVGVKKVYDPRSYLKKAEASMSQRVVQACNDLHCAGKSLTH
Mtb hypoxia inh = Mtb hypoxia fluorescent reporter inhibition; M. tuberculosis hypoxia-regulated fluorescent reporter, fluorescence; fluorescence inhibition, % (concentration not given with the values); 300,000 compounds, 0.1% hits; in the data active means fluorescence inhibition mostly above about 23%, no sharp cut-off; inactive means mostly below about 17%
Mtb FBA inh conf = confirmation of M. tuberculosis fructose-bisphosphate aldolase inhibitors | shares compounds with Mtb FBA inh | purified M. tuberculosis FBA, fluorescence read-out | AID 651616 | 5,600 compounds, 78% hits | inhibition, % at 1 µM;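 further: 0% = vehicle wells and 100% = reference inhibitor wells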
GDH-TPI counter-2 = GDH-TPI inhibition counter-screen for FBA inhibitors; inhibition, % at 1 µM; shares compounds with Mtb FBA inh; AID 652141; GDH-TPI coupled enzyme counterscreen, fluorescence; 5,600 compounds, 81% hits; in the data active means inhibition above about 10%
GDH-TPI dose = inhibits GDH-TPI coupling enzymes in dose response. shares compounds with Mtb FBA inh. GDH-TPI coupled enzyme assay, fluorescence, artifact counterscreen. IC50, µM. 170 compounds, 79% hits. AID 652145; call rule not given here
* hit, by the source's call; x = no result given; + = active, no number. In the library only some 2.9% were active in any assay of this set; here they are far more common. Unless noted, no stated cut-off is given here; in the data, active means inhibition above about 27%; inactive means the rest.

SMILES | GDH-TPI counter-1 | FadD28 FP inh | BioA inh | Mtb FBA inh | Mtb hypoxia inh | Mtb FBA inh conf | GDH-TPI counter-2 | others
O=C(CC1(O)C(=O)Nc2ccccc21)c1ccc(-n2cnnn2)cc1 (stereo not drawn) | 4 | -2 | 0 | 2 | 2 | x | x
CCOc1cc(C=NNc2nn3cnnc3c3ccccc23)ccc1O | x | x | x | x | -12 | x | x
O=C(N/N=C/c1ccc(N2CCOCC2)cc1)C1COc2ccccc2O1 (stereo not drawn) | 15 | -2 | x | 38* | x | 44* | 41*
Nn1c(SCc2ccc(F)cc2)nnc1-c1ccccn1 | -3 | -2 | 1 | -1 | -6 | x | x
COc1cccc(NC(=O)C[C@@H]2CC[C@@H]3[C@H](COc4ccc(NC(=O)C5CCCCC5)cc4C(=O)N3C)O2)c1 | x | x | -1 | x | x | x | x
O=C(OCC(=O)N(CCc1ccccc1)Cc1ccccc1)c1ccccc1NCCO | -8 | -5 | 0 | 66* | 4 | 164* | 106*
O=C(C[C@@H]1C[C@H]2c3cc(NC(=O)C4CCOCC4)ccc3O[C@H]2[C@@H](CO)O1)NCc1cccc(F)c1 | x | x | -1 | x | x | x | x
COc1ccc(CCn2c(=N)c(C(=O)NCC3CCCO3)cc3c(=O)n4ccccc4nc32)cc1OC (stereo not drawn) | 12 | 0 | x | -4 | -6 | x | x
O=C(c1cccs1)N1CCN(c2ccc([N+](=O)[O-])cc2F)CC1 | 7 | -1 | -2 | -3 | -3 | x | x
CC(=O)Nc1cc2c(ccc3ccccc32)oc1=O | 11 | 1 | x | 105* | -2 | 69* | 63*
CCOC(=O)c1nnn2c1nc(N1CCOCC1)c1ccccc12 | 13 | -4 | 0 | 2 | 2 | x | x
COc1ccc(-c2cn3cccnc3n2)cc1NC(=O)c1ccc(Br)o1 | 13 | -6 | 3 | 30* | 22 | 9 | 5
COc1ccc2nc(C(c3ccc(C)cc3)n3c(-c4ccccc4Br)nc4ccccc43)[nH]c2c1 (stereo not drawn) | x | -2 | -4 | 52* | x | + | +
COc1ccc(NC(=O)N(C)C[C@H]2OCCCC[C@@H](C)Oc3ccc(NC(=O)NC(C)C)cc3C(=O)N([C@@H](C)CO)C[C@H]2C)cc1 | x | x | 1 | x | x | x | x
CCCc1cc(=O)oc2cc(OCC(=O)N3CCC(C(=O)O)(c4ccccc4)CC3)ccc12 | 22 | -2 | 2 | 76* | x | 101* | 81*
NS(=O)(=O)c1ccc(CCNC(=O)c2ccc3c(c2)N(Cc2ccccc2)CCS3)cc1 | 10 | 1 | -1 | 68* | -10 | 2 | -4
COc1ccc(C(=O)N2C[C@@H]3[C@H](c4ccccc42)[C@H](CO)N3Cc2ccc(Cl)cc2)cc1 | x | x | -4 | x | x | x | x
CCCC(CC)Sc1nc2c([nH]1)c(=S)n(C)c(=O)n2C (stereo not drawn) | 20 | 1 | 4 | 4 | x | x | x
Cc1nn(-c2ccccc2)c2nc(Cl)c(C(=O)O)cc12 | 6 | 0 | x | 31* | -1 | + | +
Cc1cc(C)c(-c2cc(C(F)(F)F)no2)c(=O)[nH]1 | 22 | 1 | x | 30* | 0 | + | 147*
O=C(NCCCN1CCOCC1)c1cc(-c2ccc(Cl)s2)nc2ccccc12 | 14 | -1 | -2 | 64* | 13 | 172* | 145*
CC(C)C(N)c1cn(C(CO)C(=O)N2CCNCC2)nn1 (stereo not drawn) | x | x | x | x | 4 | x | x
COCCn1c(=NC(=O)c2cc(-c3cccs3)nc3ccccc23)sc2cc(S(N)(=O)=O)ccc21 | 0 | -4 | x | 6 | 9 | x | x
COc1ccc(OC)c2c1CCC1(C2)NC(=O)NC1=O (stereo not drawn) | x | -1 | x | -2 | x | x | x
CCCCn1c(N)c(C(=O)NCc2cccs2)c2nc3ccccc3nc21 | 7 | 0 | -1 | 33* | 1 | 166* | 142*
SMILES | GDH-TPI counter-1 | FadD28 FP inh | BioA inh | Mtb FBA inh | Mtb hypoxia inh | Mtb FBA inh conf | GDH-TPI counter-2 | others
CCCn1nc2cc(C(=O)NCc3ccc4c(c3)OCO4)ccc2c1OCC | 1 | -2 | 0 | 62* | -2 | 186* | 167*
Cc1cc(N)n2ncc(-c3ccc(Cl)cc3)c2n1 | 13 | 1 | -1 | 3 | -4 | x | x
O=C(C[C@H]1CC[C@@H]2[C@H](COC[C@H](O)CN2C(=O)Nc2ccc(Cl)cc2)O1)NC1Cc2ccccc2C1 | x | x | 1 | x | x | x | x
Cc1ccc(-c2cc[n+](Cc3ccccc3)cc2)cc1 | 10 | -2 | x | 67* | 1 | + | +
CCOC(=O)c1nn(-c2ccc3c(c2)OCCO3)cc1O | 4 | 0 | 2 | 31* | 13 | 93* | 65*
CCO/C(C)=N/n1c2nc3ccccc3nc2c2c(=O)n(CC(C)C)c(C)nc21 | 22 | -3 | 3 | 33* | x | 5 | 0
C=C(C)CN(CC)C(=O)CN1C(=O)NC2(CCCc3ccccc32)C1=O (stereo not drawn) | -3 | -1 | 1 | 63* | 11 | 101* | 85*
COc1c(Cl)cccc1-c1cn2ccccc2n1 | 7 | -2 | x | 68* | 6 | 6 | 4
Cc1ccc(S(=O)(=O)Nc2ccc3c(c2)C(=O)N([C@H](C)CO)C[C@@H](C)[C@H](CN(C)C)OCCCC[C@H](C)O3)cc1 | x | x | -3 | x | x | x | x
O=C(NN=C/C=C/c1ccc2c(c1)OCO2)c1cccnc1 | x | x | x | x | -8 | x | x
Cc1cc(NN=Cc2ccc(O)cc2O)nc(N2CCOCC2)n1 | x | x | x | x | 5 | x | x
CCOC(=O)c1oc2ccc(OC)cc2c1NC(=O)CN1CCN(C)CC1 | 3 | -2 | x | 40* | 11 | 1 | -5
COc1cccc(/C=N/Nc2cc(Cl)nc(C)n2)c1O | 8 | -3 | x | 5 | x | x | x
Cc1ccc(/C=N/NC(=O)c2ccccc2OCc2ccc(F)cc2)o1 | 24 | -2 | -1 | 94* | x | 54* | 47*
c1ccc2c(N3CCCCC3)nc(N3CCOCC3)nc2c1 | 13 | 1 | x | 11 | 9 | x | x
FC(F)(F)c1cc(-c2ccco2)nc2ncnn12 | 17 | -1 | -1 | 27* | 8 | 75* | 57*
Cn1nc(-c2ccc(Cl)cc2)c2cc(C(=O)NCCN3CCOCC3)sc21 | 1 | -6 | -1 | 34* | x | 41* | 26*
O=C1C=C(c2cccc(O)c2)CC(c2ccc(F)cc2)C1 (stereo not drawn) | x | x | x | x | 9 | x | x
CC(C)c1nc2oc3c(NCC4CCCO4)ncnc3c2c2c1CCC2 (stereo not drawn) | 9 | -3 | 1 | 57* | 13 | 181* | 151*
COc1cc2cc(CN(CCCO)S(=O)(=O)c3ccccc3Cl)c(=O)[nH]c2cc1OC | -3 | -1 | x | 19 | 5 | x | x

Compound activity as filed in PubChem.
